Z-score and composite z-score data for eight compounds are collected here from PubChem BioAssay.

The source made the active and inactive calls. Unless noted, how the calls were made is not given here.

Assay [1] can be described thus: compound effects on lung adenocarcinoma cell viability – A549, calcein-AM fluorescence, 48 h, basal, profiling panel (AID 1162). Further: test concentration not given here. The note with it: higher = more signal.
Assay [2] in a line: compound effects on differentiated 3T3-L1 adipocyte viability – cell-based, 3T3-L1 adipocytes, calcein-AM fluorescence, 48 h, basal, profiling panel (AID 1163). Further: test concentration not given here. The note with it: 3T3-L1 adipocytes viability, higher = more signal.
The nature of assay [3]: compound effects on hepatocellular carcinoma cell viability – HepG2, calcein-AM fluorescence, 48 h, basal, profiling panel (AID 1164). Further: test concentration not given here. The following applies: higher = more signal.
Assay [4] is described as follows: compound effects on multiple myeloma cell viability – MM1S, calcein-AM fluorescence, 48 h, basal, profiling panel (AID 1165).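 Further: viability of MM1S multiple myeloma cells under basal unstimulated conditions; test concentration not given here.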 The following applies: higher = more signal.
A short description of assay [5]: calcein-AM signal in unstimulated myeloma cells – cell-based, calcein-AM fluorescence, 48 h, PK04 Diversity Set, profiling panel (AID 1166).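 Further: cells grown under basal conditions without added stimulus; test concentration not given here.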 The note with it: RPMI8226 myeloma viability, higher = more signal.
Assay [6] can be described thus: JC-1 mitochondrial signal, unstimulated HepG2 cells – cell-based, JC-1 fluorescence, 24 h, 100 nL compound, profiling panel (AID 1167). Further: test concentration not given here. The note with it: HepG2 mitochondrial potential, higher = more signal.
Assay [7] can be described thus: JC-1 mitochondrial signal, unstimulated adipocytes – cell-based, JC-1 fluorescence, 3T3-L1 adipocytes, 24 h, 100 nL compound, profiling panel (AID 1168). Further: test concentration not given here. The note with it: JC-1 mitochondrial fluorescence, higher = more signal, called active from +8 up or from −8 down.
A short description of assay [8]: JC-1 mitochondrial signal, unstimulated myeloma cells – cell-based, JC-1 fluorescence, RPMI8226, 24 h, 100 nL compound, profiling panel (AID 1169). Further: test concentration not given here. The following applies: JC-1 mitochondrial potential fluorescence, higher = more signal.
Assay [9] can be described thus: JC-1 mitochondrial signal, unstimulated MM1S myeloma – cell-based, JC-1 fluorescence, 24 h, 100 nL compound, profiling panel (AID 1170). Further: test concentration not given here. The following applies: MM1S mitochondrial potential, higher = more signal.
A short description of assay [10]: resazurin metabolic signal in A549 cells – cell-based, resazurin fluorescence, 24 h, PK04 Diversity Set, profiling panel (AID 1171). Further: test concentration not given here. The following applies: A549 viability, higher = more signal, called active from +8 up or from −8 down.
Assay [11] in a line: resazurin metabolic signal in HepG2 cells – cell-based, resazurin fluorescence, 24 h, PK04 Diversity Set, profiling panel (AID 1172). Further: test concentration not given here. The following applies: HepG2 viability, higher = more signal.
A short description of assay [12]: budding yeast growth changes without added modifier – OD600, strain BY4716, 24 h, basal condition, primary screen (AID 1173). The following applies: S. cerevisiae BY4716 growth, OD600, 24 h; higher = more signal, called active from +8 up or from −8 down.
A short description of assay [13]: viability profiling in MM1S myeloma cells – cell-based, resazurin fluorescence, basal, 24 h, PK04 Diversity Set, profiling panel (AID 1174). Further: test concentration not given here. The following applies: higher = more signal, called active from +8 up or from −8 down.
Assay [14] has as its target Dihydroorotate dehydrogenase (quinone), mitochondrial (Plasmodium falciparum (isolate 3D7)) (UniProt Q08210). Briefly: inhibition of P. falciparum DHODH – biochemical, C-terminal His tag, absorbance 600 nm, primary screen (AID 1175).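 Further: recombinant parasite enzyme with a five histidine tag at its C terminus; test concentration not given here.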 The following applies: PfDHODH enzyme, DCIP absorbance 600 nm; higher = more signal, called active from +8 up or from −8 down.
The nature of assay [15]: inhibition of PAO1 biofilm formation – strain PAO1, LB-PBS medium, absorbance 600 nm, primary screen (AID 1176). Further: test concentration not given here. The following applies: P. aeruginosa PAO1 growth/biofilm, A600, 12 h; higher = more signal.
A short description of assay [16]: growth modulation of vineyard yeast isolate – strain RM11-1a, OD600, basal, 24 h, primary screen (AID 1177).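 Further: cultures grown under basal conditions with no added stressor; test concentration not given here.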 The note with it: S. cerevisiae RM11-1a growth, OD600, 24 h; higher = more signal, called active from +8 up or from −8 down.
A short description of assay [17]: growth of efflux-deficient E. coli DRC39 – strain DRC39, OD650, 24 h, E. coli filamentation inducers, primary screen (AID 1178).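 Further: growth measured as culture turbidity by optical density at 650 nm; test concentration not given here.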 The following applies: E. coli DRC39 acrAB, higher = more signal, called active from +8 up or from −8 down.
Assay [18] can be described thus: growth of efflux-deficient E. coli DRC39 – strain DRC39, OD650, 48 h, E. coli filamentation inducers, primary screen (AID 1179).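 Further: screen aims at cell division blockers that make cells filament.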 The following applies: E. coli DRC39 delta-acrAB growth, higher = more signal, called active from +8 up or from −8 down.
Assay [19] can be described thus: viability profiling in RPMI8226 myeloma cells – cell-based, resazurin fluorescence, basal, 24 h, PK04 Diversity Set, profiling panel (AID 1180).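 Further: RPMI8826 multiple myeloma cell line at 5000 cells per well; test concentration not given here.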 The note with it: higher = more signal.
For assay [20], the target named is E3 ubiquitin-protein ligase XIAP (Homo sapiens) (UniProt P98170). Briefly: small molecules binding XIAP protein – biophysical, small-molecule microarray, fluorescence 635 nm, primary screen (AID 1181).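 Further: score merges 667 nm emission and signal to noise over triplicate slides.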 The note with it: higher = more signal.
Sequence of E3 ubiquitin-protein ligase XIAP (Homo sapiens) (P98170 whole entry, looked up): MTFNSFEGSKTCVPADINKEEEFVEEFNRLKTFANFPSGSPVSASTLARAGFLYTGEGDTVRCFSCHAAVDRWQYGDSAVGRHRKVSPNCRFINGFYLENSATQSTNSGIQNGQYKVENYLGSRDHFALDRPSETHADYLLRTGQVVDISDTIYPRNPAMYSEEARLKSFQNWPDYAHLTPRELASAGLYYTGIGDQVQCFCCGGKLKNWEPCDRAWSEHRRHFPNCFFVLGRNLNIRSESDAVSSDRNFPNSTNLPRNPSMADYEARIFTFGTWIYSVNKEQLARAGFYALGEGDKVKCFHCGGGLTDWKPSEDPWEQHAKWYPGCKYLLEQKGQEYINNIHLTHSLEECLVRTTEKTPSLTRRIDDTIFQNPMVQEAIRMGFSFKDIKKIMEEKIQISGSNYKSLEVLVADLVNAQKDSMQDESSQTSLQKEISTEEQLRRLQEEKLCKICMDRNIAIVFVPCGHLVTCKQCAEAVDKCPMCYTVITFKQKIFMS

Sequence of Dihydroorotate dehydrogenase (quinone), mitochondrial (Plasmodium falciparum (isolate 3D7)) (Q08210 whole entry, looked up): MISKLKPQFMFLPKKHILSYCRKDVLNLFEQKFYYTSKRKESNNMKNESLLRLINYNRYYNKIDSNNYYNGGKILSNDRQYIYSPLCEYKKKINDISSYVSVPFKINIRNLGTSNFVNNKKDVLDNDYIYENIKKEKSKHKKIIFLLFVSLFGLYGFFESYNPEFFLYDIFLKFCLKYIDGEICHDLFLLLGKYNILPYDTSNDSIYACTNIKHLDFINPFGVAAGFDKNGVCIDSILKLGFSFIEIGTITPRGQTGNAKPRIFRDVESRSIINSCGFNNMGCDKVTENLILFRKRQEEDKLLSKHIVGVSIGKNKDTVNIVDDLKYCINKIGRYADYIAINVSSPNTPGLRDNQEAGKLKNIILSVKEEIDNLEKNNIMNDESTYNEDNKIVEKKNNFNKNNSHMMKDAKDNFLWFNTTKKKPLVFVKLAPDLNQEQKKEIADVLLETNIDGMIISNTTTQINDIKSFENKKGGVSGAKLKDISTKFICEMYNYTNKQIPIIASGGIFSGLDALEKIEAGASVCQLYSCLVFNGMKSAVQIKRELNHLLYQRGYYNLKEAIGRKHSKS

As for `COCC(=C=CC[C@H](O)c1ccc(OCCO)cc1)C[C@H](O)c1cc(Cl)cc(Cl)c1O`, the z-score is -1.05 in assay [1]; 0.0622 in [2]; -0.616 in assay [3]; -2.31 in [4]; -0.638 in [5]; -0.0342 in [6]. Also, the z-score in [7] was 0.138 (inactive); in assay [8], 0.04; in assay [9] it was -1.42; in assay [10], 0.799 (inactive); in assay [11] it was 0.751; in [12] it was -18 (active). Besides, the z-score in [13] is 0.668 (inactive); in assay [15] it was 0.354 (inactive); in assay [16], -22.1 (active); in [17], 1.43 (inactive); in [18] it was 1.27 (inactive); in assay [19] it was 0.708. The composite z-score in assay [14] is -4.37 (inactive); in assay [20] it was 0.0724.
`C[N+](C)(C)CCCCCCNC(=O)[C@H]1C[C@H]2C(=O)N3CCC[C@H]3C(=O)N2[C@H]1c1ccc(O)cc1`: the z-score was -0.827 in [1]; 0.262 in assay [2]; -1.14 in assay [3]; 0.327 in assay [4]; 0 in assay [5]; -1.4 in assay [6]. The z-score in [7] is 0.435 (inactive); in [8], -0.655; in assay [9], -0.439; in assay [10], 0.194 (inactive); in assay [11], 0.202; in [12] it was -0.652 (inactive). The z-score in [13] was 0.488 (inactive); in [15], 2.48 (inactive); in [16] it was -0.201 (inactive); in assay [17], -0.834 (inactive); in [18], -1.15 (inactive); in [19], -0.603. Also, the composite z-score in [14] was -2.18 (inactive); in assay [20], 0.127.
In the case of `CC(C)N1C(=O)c2ccccc2[C@@H](C(=O)NCCCN(C)C)[C@@H]1c1ccc(CO)cc1`, the z-score in assay [1] is 0.177; in [2], 1.46; in [3] it was 0.0397; in assay [4], 0.551; in [5], -0.981; in assay [6], 1.09. The z-score in assay [7] is -0.205 (inactive); in assay [8], 0.75; in assay [9], 0.499; in assay [10], -0.565 (inactive); in assay [11], -0.456; in [12], -0.725 (inactive). Moreover, the z-score was -0.0365 (inactive) in [13]; -0.273 (inactive) in assay [15]; 0.625 (inactive) in assay [16]; -0.315 (inactive) in assay [17]; -0.621 (inactive) in assay [18]; 0.764 in [19]. Besides, the figures for the composite z-score in assay [14] and in [20] were 0.465 (inactive) and 0.013, respectively.
`CC(C)=CCCC(C)=CC(O)C1C=CC2C(=O)N(c3ccccc3)C(=O)C2N1Nc1ccccc1` (stereo not given): the z-score in [1] was -0.846; in [2] it was -1.34; in assay [3], -0.731; in [4] it was -1.77; in assay [5], -1.02; in assay [6], -2. Besides, the z-score in assay [7] was 0.224 (inactive); in assay [8] it was -0.222; in assay [9] it was -0.236; in [10], -0.518 (inactive); in [11], -1.4; in [12], -1.66 (inactive). The z-score in assay [13] was -1.49 (inactive); in assay [15], 1.32 (inactive); in assay [16], 0.42 (inactive); in [17], -0.994 (inactive); in assay [18] it was -0.927 (inactive); in assay [19] it was -1.56. Besides, the figures for the composite z-score in [14] and in [20] were 0.0928 (inactive) and 0.0655, respectively.
For the compound `CC(=CC1CCCCC1)[C@@H](NC(=O)c1ccc(C(F)(F)F)cc1)c1ccc(-c2ccccc2)cc1`, the z-score was -0.165 in assay [1]; -0.791 in assay [2]; -0.839 in assay [3]; -1.5 in assay [4]; -2.06 in assay [5]; -2.33 in assay [6]. Moreover, the z-score in [7] is -1.09 (inactive); in assay [8] it was -0.515; in assay [9], -0.693; in [10], 0.334 (inactive); in [11], 0.0536; in assay [12], 1.08 (inactive). Besides, the z-score in [13] was -0.549 (inactive); in assay [15], 1.31 (inactive); in assay [16], 0.088 (inactive); in assay [17] it was -1.16 (inactive); in [18] it was -0.822 (inactive); in assay [19], -0.18. Also, the composite z-score in assay [14] is -0.468 (inactive); in assay [20], -0.115.
Turning to `CC1=C2[C@@H](CCc3ccccc3)OB(O)C[C@@H]2n2c(=O)n(-c3ccccc3)c(=O)n2C1`, the z-score in assay [1] was 0.328; in [2], -0.448; in [3], -0.335; in [4] it was 0.271; in [5], -1.14; in assay [6], -2.01. The z-score was 0.553 (inactive) in [7]; 0.146 in assay [8]; -0.126 in [9]; -0.699 (inactive) in assay [10]; -0.32 in assay [11]; -2.07 (inactive) in assay [12]. The z-score in [13] is -0.498 (inactive); in assay [15], -0.177 (inactive); in assay [16] it was -0.42 (inactive); in assay [17], -0.618 (inactive); in [18], -0.63 (inactive); in assay [19], -0.582. Besides, the composite z-score in assay [14] is 0.369 (inactive); in assay [20] it was 0.0193.
As for `CCCNC(=O)[C@@H]1c2ccccc2C(=O)N(Cc2ccccc2)[C@H]1c1ccc(CO)cc1`, the z-score was 0.756 in assay [1]; 1.38 in [2]; 0.817 in assay [3]; -0.183 in [4]; 0.502 in [5]; 2.12 in assay [6]. Moreover, the z-score is -1.28 (inactive) in [7]; -0.681 in assay [8]; -0.549 in assay [9]; 0.528 (inactive) in assay [10]; -0.898 in assay [11]; 0.215 (inactive) in assay [12]. The z-score in assay [13] was 0.0254 (inactive); in [15], 1.27 (inactive); in [16], 0.797 (inactive); in assay [17] it was -0.229 (inactive); in assay [18], -0.969 (inactive); in [19], 0.477. For the same compound, the values for the composite z-score in assay [14] and in assay [20] were 0.939 (inactive) and -0.276, respectively.
`CN(C)CCCNC(=O)[C@@]1(Cc2ccccc2I)c2ccccc2C(=O)N(Cc2ccccc2C(F)(F)F)[C@H]1c1ccc(CO)cc1`: the z-score was -2.7 in assay [1]; -0.469 in assay [2]; -5.13 in assay [3]; -3.8 in assay [4]; -4.33 in assay [5]; -1.04 in [6]. The z-score in [7] was 0.64 (inactive); in [8] it was -0.98; in assay [9] it was -2.43; in assay [10] it was -5.93 (inactive); in assay [11] it was -6.04; in assay [12], -6.8 (inactive). Besides, the z-score was -7.53 (inactive) in [13]; 0.0993 (inactive) in [15]; 0.653 (inactive) in [16]; -0.299 (inactive) in [17]; 0.247 (inactive) in assay [18]; -4.01 in assay [19]. Further, the composite z-score in assay [14] was 0.35 (inactive); in assay [20] it was -0.288.
